The supplement of paper PMC10849652
Of roughly 8,800 targets only a part is listed; those with a hit were picked by preference. About 0.5% of all pairs of compound and target were hits. Values without a mark were called inactive.

Columns and labels:
Assay in all cases: log2 fold change, soluble protein after heating vs DMSO (PISA); higher = thermal stabilisation; K562 lysate, 10 uM; active = over 0.2 and 3.5 SD of the protein, either way, in both replicates (recomputed)
[1] = compound: CCCS(=O)(=O)Nc1ccc(F)c(C(=O)c2c[nH]c3ncc(-c4ccc(Cl)cc4)cc23)c1F [vemurafenib]
How it was run: (§1)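 A 30 min treatment with 10 μM compound was applied to crude K562 extract at 1 mg/mL protein in PBS pH 7.4 with 1 mM MgCl2. Heating for 3 min spanned 48°C-58°C, after which aliquots were pooled, adjusted to 0.5% NP-40 at 4°C and spun at 21,000xg for 90 min. TMTpro 16plex LC-MS/MS of the supernatant, with channel sums equalised, gave values recorded as log-two fold change in thermal stability against solvent controls, from duplicates.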

[2] = compound: CCCS(=O)(=O)Nc1ccc(F)c(C(=O)c2c[nH]c3ncc(Cl)cc23)c1F
How it was run: as §1

[3] = compound: CC[C@@H]1C(=O)N(C)c2cnc(Nc3ccc(C(=O)NC4CCN(C)CC4)cc3OC)nc2N1C1CCCC1
How it was run: as §1

[4] = compound: CC[C@@H]1C(=O)N(C)c2cnc(Nc3ccc(C(=O)N[C@H]4CC[C@H](N5CCN(CC6CC6)CC5)CC4)cc3OC)nc2N1C(C)C [volasertib]
How it was run: as §1

[5] = compound: CCn1c(C(=O)N(C2CC2)C2CC2)cc2c3c(ncn3C)c(Nc3cc(C)n(C)n3)nc21
How it was run: as §1

[6] = compound: CCn1cc(-c2ccnc3[nH]c(-c4cccc(CN(C)C)c4)cc23)c(-c2ccc(NC(=O)N(C)C)cc2)n1
How it was run: as §1

[7] = compound: CN1CCC(CNc2ccc3ncc(-c4cccc(OC(F)(F)F)c4)n3n2)CC1
How it was run: as §1

[8] = compound: CN1CCN(CCOc2cc(OC3CCOCC3)c3c(Nc4c(Cl)ccc5c4OCO5)ncnc3c2)CC1 [saracatinib]
How it was run: as §1

[9] = compound: CN1CCN(c2nc(C3=C(c4c[nH]c5ccccc45)C(=O)NC3=O)c3ccccc3n2)CC1 [sotrastaurin]
How it was run: as §1

[10] = compound: CCN(CCCOc1ccc2c(Nc3cc(CC(=O)Nc4cccc(F)c4)[nH]n3)ncnc2c1)CCOP(=O)(O)O [barasertib]
How it was run: as §1

UniProt P22314, sequence (P22314 whole entry, looked up): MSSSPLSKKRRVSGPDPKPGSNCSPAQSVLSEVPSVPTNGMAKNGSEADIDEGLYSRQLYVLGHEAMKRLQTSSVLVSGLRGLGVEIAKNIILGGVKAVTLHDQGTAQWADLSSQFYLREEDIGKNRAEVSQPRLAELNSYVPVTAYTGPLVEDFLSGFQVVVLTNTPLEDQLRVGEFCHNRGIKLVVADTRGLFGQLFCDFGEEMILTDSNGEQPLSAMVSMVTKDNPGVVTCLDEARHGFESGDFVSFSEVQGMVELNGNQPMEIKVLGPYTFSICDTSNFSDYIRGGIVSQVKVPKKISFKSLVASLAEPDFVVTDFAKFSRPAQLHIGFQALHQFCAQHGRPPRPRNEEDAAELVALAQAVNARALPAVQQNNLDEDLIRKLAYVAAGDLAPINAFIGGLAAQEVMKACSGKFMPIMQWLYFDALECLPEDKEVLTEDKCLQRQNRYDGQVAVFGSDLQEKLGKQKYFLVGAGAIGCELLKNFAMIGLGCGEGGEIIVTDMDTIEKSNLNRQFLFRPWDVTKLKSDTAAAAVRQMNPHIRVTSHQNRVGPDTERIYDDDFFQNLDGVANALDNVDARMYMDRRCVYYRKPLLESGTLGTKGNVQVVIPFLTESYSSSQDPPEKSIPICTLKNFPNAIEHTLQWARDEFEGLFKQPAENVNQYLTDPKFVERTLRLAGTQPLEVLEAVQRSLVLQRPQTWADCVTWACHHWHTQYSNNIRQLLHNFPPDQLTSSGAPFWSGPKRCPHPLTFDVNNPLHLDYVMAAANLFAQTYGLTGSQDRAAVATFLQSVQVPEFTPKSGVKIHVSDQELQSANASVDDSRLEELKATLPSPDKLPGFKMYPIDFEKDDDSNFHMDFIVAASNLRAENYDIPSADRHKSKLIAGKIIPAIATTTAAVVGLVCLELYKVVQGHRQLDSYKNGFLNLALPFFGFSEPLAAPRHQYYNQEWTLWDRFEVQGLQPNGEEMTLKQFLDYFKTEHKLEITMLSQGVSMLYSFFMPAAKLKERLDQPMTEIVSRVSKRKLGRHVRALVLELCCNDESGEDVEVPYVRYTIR
UniProt P10646, sequence (P10646 whole entry, looked up): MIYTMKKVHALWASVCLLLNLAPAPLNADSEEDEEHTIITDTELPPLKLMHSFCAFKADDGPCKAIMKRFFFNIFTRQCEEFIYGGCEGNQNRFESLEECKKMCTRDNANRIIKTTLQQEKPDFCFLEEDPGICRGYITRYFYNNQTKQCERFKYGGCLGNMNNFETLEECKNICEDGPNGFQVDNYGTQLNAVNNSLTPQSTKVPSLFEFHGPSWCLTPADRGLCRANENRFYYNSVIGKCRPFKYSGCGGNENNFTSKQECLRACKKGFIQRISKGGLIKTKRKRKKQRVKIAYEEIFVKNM
UniProt Q15386, sequence (Q15386 whole entry, looked up): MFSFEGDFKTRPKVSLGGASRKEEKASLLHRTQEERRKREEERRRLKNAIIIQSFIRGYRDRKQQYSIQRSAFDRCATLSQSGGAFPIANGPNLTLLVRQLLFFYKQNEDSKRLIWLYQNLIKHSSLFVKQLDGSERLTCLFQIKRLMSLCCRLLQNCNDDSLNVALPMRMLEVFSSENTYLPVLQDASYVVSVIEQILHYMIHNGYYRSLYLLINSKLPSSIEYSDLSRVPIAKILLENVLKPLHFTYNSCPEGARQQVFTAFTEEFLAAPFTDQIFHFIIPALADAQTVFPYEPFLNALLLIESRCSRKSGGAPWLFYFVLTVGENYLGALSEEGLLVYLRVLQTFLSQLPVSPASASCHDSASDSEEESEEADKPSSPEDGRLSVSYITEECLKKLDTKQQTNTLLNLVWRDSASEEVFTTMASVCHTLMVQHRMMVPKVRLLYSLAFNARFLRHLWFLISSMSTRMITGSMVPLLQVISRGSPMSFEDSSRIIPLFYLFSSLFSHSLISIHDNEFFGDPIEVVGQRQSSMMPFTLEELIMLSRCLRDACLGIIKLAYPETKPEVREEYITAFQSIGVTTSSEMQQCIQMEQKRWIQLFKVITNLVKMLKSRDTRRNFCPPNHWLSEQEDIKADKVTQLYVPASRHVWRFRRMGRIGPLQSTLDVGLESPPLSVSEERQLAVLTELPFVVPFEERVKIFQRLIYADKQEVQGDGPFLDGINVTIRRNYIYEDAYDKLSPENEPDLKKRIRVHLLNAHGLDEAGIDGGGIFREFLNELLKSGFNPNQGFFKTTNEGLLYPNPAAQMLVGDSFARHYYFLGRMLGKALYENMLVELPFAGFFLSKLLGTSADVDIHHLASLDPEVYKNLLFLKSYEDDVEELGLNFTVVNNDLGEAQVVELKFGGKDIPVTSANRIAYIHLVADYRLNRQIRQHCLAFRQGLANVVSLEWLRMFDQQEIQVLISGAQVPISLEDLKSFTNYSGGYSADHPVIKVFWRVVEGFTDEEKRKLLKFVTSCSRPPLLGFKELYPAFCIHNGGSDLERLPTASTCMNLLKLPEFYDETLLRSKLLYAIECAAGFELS
UniProt Q5TEJ8, sequence (Q5TEJ8 whole entry, looked up): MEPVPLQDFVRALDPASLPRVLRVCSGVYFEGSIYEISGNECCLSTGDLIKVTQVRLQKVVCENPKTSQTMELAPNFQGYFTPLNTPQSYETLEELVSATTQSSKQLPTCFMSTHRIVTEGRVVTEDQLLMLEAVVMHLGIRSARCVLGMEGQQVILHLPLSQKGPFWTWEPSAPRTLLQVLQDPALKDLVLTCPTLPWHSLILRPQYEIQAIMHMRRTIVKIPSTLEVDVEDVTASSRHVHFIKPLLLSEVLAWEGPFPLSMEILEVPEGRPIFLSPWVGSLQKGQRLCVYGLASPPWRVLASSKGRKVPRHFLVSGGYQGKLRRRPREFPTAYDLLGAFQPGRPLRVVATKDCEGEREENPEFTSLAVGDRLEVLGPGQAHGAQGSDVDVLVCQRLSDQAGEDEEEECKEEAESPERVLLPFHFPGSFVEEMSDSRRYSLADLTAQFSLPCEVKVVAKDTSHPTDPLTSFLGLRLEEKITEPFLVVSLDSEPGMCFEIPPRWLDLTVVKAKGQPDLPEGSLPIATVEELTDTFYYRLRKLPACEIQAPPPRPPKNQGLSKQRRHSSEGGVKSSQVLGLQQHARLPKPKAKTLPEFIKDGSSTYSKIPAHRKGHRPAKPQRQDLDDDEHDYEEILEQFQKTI
UniProt Q01664, sequence (Q01664 whole entry, looked up): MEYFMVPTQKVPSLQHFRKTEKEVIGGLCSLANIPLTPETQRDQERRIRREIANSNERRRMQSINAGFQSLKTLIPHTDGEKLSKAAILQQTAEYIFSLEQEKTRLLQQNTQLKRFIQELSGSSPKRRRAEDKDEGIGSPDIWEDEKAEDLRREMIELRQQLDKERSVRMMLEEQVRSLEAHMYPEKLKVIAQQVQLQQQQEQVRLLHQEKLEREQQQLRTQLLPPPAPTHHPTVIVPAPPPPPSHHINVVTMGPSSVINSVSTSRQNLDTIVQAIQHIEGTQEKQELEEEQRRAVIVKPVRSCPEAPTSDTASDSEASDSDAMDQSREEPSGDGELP
UniProt P68371, sequence (P68371 whole entry, looked up): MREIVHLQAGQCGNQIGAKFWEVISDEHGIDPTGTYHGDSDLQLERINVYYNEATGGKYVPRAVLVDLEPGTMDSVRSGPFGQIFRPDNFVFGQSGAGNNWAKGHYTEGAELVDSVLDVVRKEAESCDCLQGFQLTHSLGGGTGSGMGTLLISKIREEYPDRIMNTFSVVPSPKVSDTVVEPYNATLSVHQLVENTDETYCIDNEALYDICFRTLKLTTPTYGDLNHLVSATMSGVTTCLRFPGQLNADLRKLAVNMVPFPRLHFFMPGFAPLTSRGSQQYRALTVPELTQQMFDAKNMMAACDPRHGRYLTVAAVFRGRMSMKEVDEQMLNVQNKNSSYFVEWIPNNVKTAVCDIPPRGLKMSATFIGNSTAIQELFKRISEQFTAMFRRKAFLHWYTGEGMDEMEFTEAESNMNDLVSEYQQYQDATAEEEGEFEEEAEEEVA
UniProt Q12933, sequence (Q12933 whole entry, looked up): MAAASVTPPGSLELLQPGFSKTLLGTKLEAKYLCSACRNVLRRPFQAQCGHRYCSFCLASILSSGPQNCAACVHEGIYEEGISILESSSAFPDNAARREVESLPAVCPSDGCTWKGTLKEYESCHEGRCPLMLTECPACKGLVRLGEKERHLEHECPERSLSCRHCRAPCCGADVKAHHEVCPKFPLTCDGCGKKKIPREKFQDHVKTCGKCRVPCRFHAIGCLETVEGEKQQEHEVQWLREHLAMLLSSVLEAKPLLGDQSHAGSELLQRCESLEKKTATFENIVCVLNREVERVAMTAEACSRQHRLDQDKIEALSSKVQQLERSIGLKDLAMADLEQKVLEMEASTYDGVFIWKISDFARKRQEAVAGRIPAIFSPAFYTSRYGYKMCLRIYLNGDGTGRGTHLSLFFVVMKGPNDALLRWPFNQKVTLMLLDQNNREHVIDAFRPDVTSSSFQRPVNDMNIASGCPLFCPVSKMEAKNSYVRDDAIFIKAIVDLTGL
UniProt Q9NYB0, sequence (Q9NYB0 whole entry, looked up): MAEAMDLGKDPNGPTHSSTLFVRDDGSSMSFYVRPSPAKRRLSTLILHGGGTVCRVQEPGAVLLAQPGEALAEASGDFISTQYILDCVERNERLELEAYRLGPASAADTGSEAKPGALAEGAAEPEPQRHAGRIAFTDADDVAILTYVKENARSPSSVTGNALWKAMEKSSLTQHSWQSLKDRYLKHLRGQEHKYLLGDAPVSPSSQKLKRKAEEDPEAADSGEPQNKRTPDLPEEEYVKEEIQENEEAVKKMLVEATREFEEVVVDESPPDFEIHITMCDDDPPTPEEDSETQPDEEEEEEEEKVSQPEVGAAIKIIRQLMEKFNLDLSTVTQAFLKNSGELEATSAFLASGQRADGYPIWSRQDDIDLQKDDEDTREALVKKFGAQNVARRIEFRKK
UniProt O60637, sequence (O60637 whole entry, looked up): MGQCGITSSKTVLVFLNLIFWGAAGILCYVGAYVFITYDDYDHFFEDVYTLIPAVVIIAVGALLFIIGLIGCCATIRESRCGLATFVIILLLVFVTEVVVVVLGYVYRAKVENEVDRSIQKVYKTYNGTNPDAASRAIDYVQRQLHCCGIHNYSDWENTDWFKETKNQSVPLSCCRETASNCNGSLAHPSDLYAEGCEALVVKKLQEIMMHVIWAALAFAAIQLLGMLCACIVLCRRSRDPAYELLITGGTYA

Target	log2 fold change [1]	log2 fold change [2]	log2 fold change [3]	log2 fold change [4]	log2 fold change [5]	log2 fold change [6]	log2 fold change [7]	log2 fold change [8]	log2 fold change [9]	log2 fold change [10]
TNKS (UniProt O95271)	-0.035	0.124	0.055	-0.11	0.027	0.207	-0.092	-0.007	0.021	
TUBB4B (UniProt P68371)	0.006	0.004	-0.032	-0.034	0.005	-0.134	-0.011	0.03	-0.021	-0.092
UFSP2 (UniProt Q9NUQ7)	0.074	-0.018	0.072	-0.071	0.016	-0.011	0.002	0.036	0.018	-0.019
THEMIS2 (UniProt Q5TEJ8)	-0.004	0.11	0.016	0.132	0.015	-0.019	0.004	0.01	-0.016	-0.052
TSPAN3 (UniProt O60637)	-0.075	-0.052	0.01	0.073	-0.222	0.663 (active)	-0.3	-0.038		
TPM4 isoform 2 (UniProt P67936)	0.031	-0.016	0.052	0.005	0.048	0.525 (active)	-0.231	-0.001	-0.03	0.021
TMEM14C (UniProt Q9P0S9)	0.027	0.087	0.129	0.045	-0.053			-0.088	0.06	-0.038
TMEM177 (UniProt Q53S58)	-0.057	0.011	-0.005	-0.076	0.078	0.056	-0.161		-0.017	0.063
TFAP4 (UniProt Q01664)	0.105	0.021	0.131	-0.112	0.129	0.597	-0.189		0.007	0.072
TNIK (UniProt C9J338)	0.151	0.064	0.171	-0.011		-0.51	0.341	0.033	-0.026	0.028
TPM3 isoform 3 (UniProt P06753)	-0.082	0.011	-0.187	0.036	0.029	-0.493	0.184	0.009	0.028	
UBP1 (UniProt Q9NZI7)	-0.014	0.117	0.01	-0.017	0.007	0.228 (active)	-0.24	-0.008	-0.063	0.008
TMEM161B (UniProt Q8NDZ6)	-0.112	-0.076	-0.073	-0.055	-0.028	0.055	-0.104		0.009	0.076
TRAF2 isoform 2 (UniProt Q12933)	-0.004	0.012	0.072	-0.006	0.013	-0.034	-0.032	-0.011	-0.029	0
UBE4A isoform 2 (UniProt Q14139)	-0.008	-0.001	0.003	-0.053	0.031	-0.03	-0.081	0.011	0.025	-0.009
TFPI (UniProt P10646)	-0.079	0.005	-0.019	0.016	0.093	0.689 (active)	-0.321		0.167	0.015
UBTF (UniProt P17480)	-0.024	0.002	-0.291 (active)	-0.011	0.002	0.038	-0.067	0.042	0.023	0.011
TRMT2A (UniProt Q8IZ69)	-0.028	0.004	-0.019	-0.045	0.005	-0.016	0.009	-0.007	0.002	0.016
UBE3C (UniProt Q15386)	-0.001	0.006	-0.021	-0.073	0.086	-0.075	0.002	0.04	0.03	0.016
UBR5 (UniProt O95071)	0.004	0.035	0.006	-0.031	0.01	-0.029	0.003	0.019	-0.005	0.045
TLK2 isoform 2 (UniProt Q86UE8)	-0.015	-0.011	-0.068	-0.03	-0.009	-0.171	0.085	0.021	0.26 (active)	0.017
TMEM87A (UniProt Q8NBN3)	0.032	-0.007	0.008	-0.006	-0.026	-0.114	0.332 (active)	-0.001	0.017	-0.025
TBC1D23 (UniProt Q9NUY8)	-0.003	0.011	-0.027	-0.029	-0.012	-0.058	0.023	0.012	0.017	0
UBIAD1 (UniProt Q9Y5Z9)	-0.004	0.043	0.005	0.046	-0.083	0.045	-0.335	-0.036	-0.079	
TTC37 (UniProt Q6PGP7)	0.053	-0.068		0.011	0.045			0.013	-0.019	0.018
TTLL12 (UniProt Q14166)	0.016	0.007	-0.07	-0.07	0.019	-0.033	0.009	0.004	0.022	-0.001
TUBB6 (UniProt K7ES63)	0.072	-0.027	-0.096	-0.064	0.018	-0.06	0.23		0.036	-0.012
TUBB4A (UniProt M0QYM7)	0.019	-0.099	-0.193	-0.069	-0.053	-0.772	0.448		0.111	0.315
UBA1 (UniProt P22314)	0.018	0.005	-0.063	-0.036	-0.006	-0.027	0.004	-0.02	0.008	0.023
TERF2IP (UniProt Q9NYB0)	-0.009	-0.003	0.075	0.022	-0.015	0.269 (active)	-0.152	-0.003	0.008	-0.006
